Each structure is given as a SMILES string. This is part of a sample that, as a whole, favours compounds with a hit. Of some 83,000 tested, about 20% had one in any assay.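 Percent growth is the endpoint: 0 to 100 indicates growth inhibition (40 means 60% inhibition), 0 means no net growth, and negative values indicate cell death.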 The source made the active and inactive calls. How the source made its calls: active means growth percent below 10; inactive means the rest.

The first experiment concerns OVCAR-8 ovarian. The experiment can be described thus: NCI-60 one-dose screen, 48 h (100 = growth as untreated, 0 = no growth, -100 = all killed). The settings on record: 10 µM unless noted.
Turning to `CCOC(=O)c1c(C)[nH]c2ccc(O)cc12`, the growth was 97.6% (inactive).
The same measure, in the same setting: then `CCC1CCCCN1C(=S)N/N=C(\C)c1ccccn1` (configuration not stated), with 9.93% (active).
On the same count and under the same terms, the value for `CC(/C=N/NC(N)=S)Cc1ccc(C(C)C)cc1` (configuration not stated) was 79.3% (inactive); that for `Nc1ccc(C(=O)/C=C/c2ccccc2)cc1` was 102% (inactive).
On the same count and under the same terms, then `Cc1oc2c(C)c3oc(=O)cc(C)c3cc2c1CCl`, with 87.1% (inactive); and `O=C(/C(Cl)=N/O)c1ccc(-c2ccccc2)cc1`, with 97.8% (inactive); and `CC(C)c1ccc(Nc2n[nH]c(=S)s2)cc1`, with 102% (inactive).
Consider `NC(=S)N/N=C\c1nccc2c(N)cccc12`, for which the growth was 15.8% (inactive).
Regarding `COc1cc2c(c(OC)c1OC)-c1ccc(NCc3ccccc3)c(=O)cc1[C@@H](NC(C)=O)CC2`, the growth is 14.5% (inactive).
The same measure, in the same setting: then `CCCCCCCCCCCCCCCCSC(=NCC)NCC`, with -15.4% (active).
On the same count and under the same terms, then `CN(Cc1ccccc1)c1ccc(SC#N)cc1`, with 85% (inactive).
On the same count and under the same terms, the value for `CC(=O)Nc1ccc(C(=O)CCl)cc1` was 92.1% (inactive); that for `O=[N+]([O-])c1ccc(N2CCN(Cc3ccccc3)CC2)c2c1no[n+]2[O-]` was 0.836% (active); that for `CCOC(=O)NC(/C=C/c1ccccc1)NC(=O)OCC` was 108% (inactive).
In the case of `CCCCN(CCCC)CCCCCCCCCCO`, the growth was 107% (inactive).
As to `S=C1SCN(Cc2cccs2)CN1Cc1cccs1`, the growth was 104% (inactive).
For `CCOC(=O)/C(=C\c1ccc2ccccc2c1)P(=O)(OCC)OCC`, the growth is 20.1% (inactive).
On the same count and under the same terms, then `Nc1ccc(Oc2ccccc2)c(Cl)c1`, with 95% (inactive); and `COc1ccc(C(Cn2ccnc2)Sc2ccc(Cl)c(Cl)c2)cc1` (configuration not stated), with 91% (inactive).
On the same count and under the same terms, then `O=[N+]([O-])/C(=C/c1ccccc1)c1ccccc1`, with 105% (inactive); and `CCCCCCC1N=C(N)N=C(N)N1c1cccc(Cl)c1` (configuration not stated), with 35.7% (inactive); and `O=C1C=CC(=O)N1C1CCCCCCCCCCC1`, with 86% (inactive).
Still for that read-out and setting: the value for `Cc1nc(Sc2nc3ccc([N+](=O)[O-])cc3s2)sc1C` was 19.5% (inactive).
On to `Fc1ccc(NCCS)cc1`, for which the growth was 103% (inactive).
The same measure, in the same setting: then `OCCOSCCO`, with 106% (inactive); and `COc1cc(OC)c(/C=C/c2c3ccccc3cc[n+]2C)c(OC)c1`, with 5.21% (active).
On the same count and under the same terms, then `CC(C)(C)c1ccc(O)c(Br)c1`, with 103% (inactive); and `O=C/C=C/c1ccc([N+](=O)[O-])cc1`, with 100% (inactive).
For the compound `COc1ccc2nc3cc(Cl)ccc3c(NCCCCCN3CCCCC3)c2c1`, the growth is -13.6% (active).
Still for that read-out and setting: the value for `COc1cc(-c2ccc(-[n+]3nc(-c4ccc([N+](=O)[O-])cc4)nn3-c3ccc([N+](=O)[O-])cc3)c(OC)c2)ccc1-[n+]1nc(-c2ccc([N+](=O)[O-])cc2)nn1-c1ccc([N+](=O)[O-])cc1` was 30.5% (inactive); that for `O=C1C=CC(=O)N1c1cc(Cl)c(Cl)cc1Cl` was 102% (inactive); that for `Nc1cccc2cccc([N+](=O)[O-])c12` was 108% (inactive).
Same read-out and setting: the value for `CCc1cnc2ccccc2c1/C=C/c1ccc(N(C)C)cc1` was 59.5% (inactive); that for `O=[N+]([O-])c1ccc(C2N(Cc3ccc(Cl)cc3)CCN2Cc2ccc(Cl)cc2)cc1` was 91% (inactive); that for `Oc1ccc2c(c1)CCc1ccccc1-2` was 106% (inactive).
Same read-out and setting: then `COc1cc(/C=C2\SC(=S)N(/C=C/c3nc4ccccc4[nH]c3=O)C2=O)cc(OC)c1OC`, with 86.4% (inactive); and `CC(C)(C)CC(C)(C)c1ccc(OCCOCCSC(=N)N)cc1`, with 58.5% (inactive).

The subject of another experiment is OVCAR-5 ovarian. The description is as above. The note with it: 10 µM unless noted.
Turning to `CCOC(=O)c1c(C)[nH]c2ccc(O)cc12`, the growth is 130% (inactive).
`CCC1CCCCN1C(=S)N/N=C(\C)c1ccccn1` (configuration not stated): the growth is 30.1% (inactive).
Still for that read-out and setting: then `CC(/C=N/NC(N)=S)Cc1ccc(C(C)C)cc1` (configuration not stated), with 86.6% (inactive).
On the same count and under the same terms, then `Nc1ccc(C(=O)/C=C/c2ccccc2)cc1`, with 113% (inactive); and `Cc1oc2c(C)c3oc(=O)cc(C)c3cc2c1CCl`, with 77.3% (inactive).
The same measure, in the same setting: then `O=C(/C(Cl)=N/O)c1ccc(-c2ccccc2)cc1`, with 109% (inactive); and `CC(C)c1ccc(Nc2n[nH]c(=S)s2)cc1`, with 119% (inactive).
In the case of `CCCCCCCCCCCCCCCCSC(=NCC)NCC`, the growth is 44.5% (inactive).
On the same count and under the same terms, then `CN(Cc1ccccc1)c1ccc(SC#N)cc1`, with 106% (inactive).
Still for that read-out and setting: the value for `O=[N+]([O-])c1ccc(N2CCN(Cc3ccccc3)CC2)c2c1no[n+]2[O-]` was 26.5% (inactive); that for `CCOC(=O)NC(/C=C/c1ccccc1)NC(=O)OCC` was 108% (inactive); that for `CCCCN(CCCC)CCCCCCCCCCO` was 97.3% (inactive).
Still for that read-out and setting: the value for `S=C1SCN(Cc2cccs2)CN1Cc1cccs1` was 98.8% (inactive).
In the case of `CCOC(=O)/C(=C\c1ccc2ccccc2c1)P(=O)(OCC)OCC`, the growth is 56.9% (inactive).
Take `Nc1ccc(Oc2ccccc2)c(Cl)c1`: the growth is 83.9% (inactive).
Still for that read-out and setting: the value for `COc1ccc(C(Cn2ccnc2)Sc2ccc(Cl)c(Cl)c2)cc1` (configuration not stated) was 91.3% (inactive); that for `O=[N+]([O-])/C(=C/c1ccccc1)c1ccccc1` was 103% (inactive); that for `Cc1nc(Sc2nc3ccc([N+](=O)[O-])cc3s2)sc1C` was 34.8% (inactive).
Same read-out and setting: then `Fc1ccc(NCCS)cc1`, with 104% (inactive); and `OCCOSCCO`, with 99.5% (inactive); and `COc1cc(OC)c(/C=C/c2c3ccccc3cc[n+]2C)c(OC)c1`, with 56.5% (inactive).
On the same count and under the same terms, then `CC(C)(C)c1ccc(O)c(Br)c1`, with 98.1% (inactive); and `O=C/C=C/c1ccc([N+](=O)[O-])cc1`, with 107% (inactive); and `COc1cc(-c2ccc(-[n+]3nc(-c4ccc([N+](=O)[O-])cc4)nn3-c3ccc([N+](=O)[O-])cc3)c(OC)c2)ccc1-[n+]1nc(-c2ccc([N+](=O)[O-])cc2)nn1-c1ccc([N+](=O)[O-])cc1`, with 59.7% (inactive).
Take `O=C1C=CC(=O)N1c1cc(Cl)c(Cl)cc1Cl`: the growth was 117% (inactive).
Still for that read-out and setting: the value for `Nc1cccc2cccc([N+](=O)[O-])c12` was 113% (inactive).
On the same count and under the same terms, the value for `O=[N+]([O-])c1ccc(C2N(Cc3ccc(Cl)cc3)CCN2Cc2ccc(Cl)cc2)cc1` was 89.6% (inactive).
On the same count and under the same terms, then `Oc1ccc2c(c1)CCc1ccccc1-2`, with 92.4% (inactive); and `COc1cc(/C=C2\SC(=S)N(/C=C/c3nc4ccccc4[nH]c3=O)C2=O)cc(OC)c1OC`, with 88.3% (inactive).
Turning to `CC(C)(C)CC(C)(C)c1ccc(OCCOCCSC(=N)N)cc1`, the growth was 73.6% (inactive).

For the origin of these results see PubChem BioAssay (NCI).
